Common to all, as to conditions: mRNA level, 48 h; actives raise or lower the signal
Read-out in assay [1]: Paternally Expressed 10 (PEG10), PEG10 (gene 23089)
The experiment in a line: LTEA_HepaRG_PEG10: Life Technologies and Expression Analysis (LTEA) Assay for Paternally Expressed 10 (PEG10) using HepaRG (AID 2283520).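 As to AC50: differentiated HepaRG human liver cells in serum-free induction medium with 0.5% DMSO; PEG10 transcript by qRT-PCR normalised to ACTB GAPDH and POLR2A.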 In outline:
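Human HepaRG cultures are dosed for 48 h across an eight-point half-log series starting at 100 uM, with 0.5% DMSO as vehicle and baseline. Gain or loss of PEG10 transcript is measured by qRT-PCR and fitted in both directions.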

Read-out in assay [2]: Nuclear factor NF-kappa-B p105 subunit (Homo sapiens) (UniProt P19838)
The experiment in a line: LTEA_HepaRG_NFKB1: Life Technologies and Expression Analysis (LTEA) Assay for Nuclear Factor Kappa B Subunit 1 (NFKB1) using HepaRG (AID 2283521).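 Also: differentiated human HepaRG liver cells in serum-free induction medium; TaqMan qRT-PCR transcript normalised to ACTB GAPDH and POLR2A housekeeping genes.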 The gist of the method: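 HepaRG, 48 h exposure; 8-pt half-log series from 100 uM in 0.5% DMSO; duplicates. Readout: NFKB1 mRNA by qRT-PCR (Fluidigm arrays), housekeeping-normalized. Gain/loss fit vs DMSO baseline.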

Read-out in assay [3]: Protein phosphatase 2A (PPP2R4), PTPA (gene 5524)
The experiment in a line: LTEA_HepaRG_PPP2R4: Life Technologies and Expression Analysis (LTEA) Assay for Protein phosphatase 2A (PPP2R4) using HepaRG (AID 2283522). The gist of the method: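 Cells were plated, cultured 48 h, switched to serum-free induction medium, then dosed for 48 h (8 points, max 100 uM, 0.5% DMSO). RNA was isolated and PPP2R4 expression measured by TaqMan qRT-PCR.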

Read-out in assay [4]: Phosphatase and tensin (PTEN), PTEN (gene 5728)
The experiment in a line: LTEA_HepaRG_PTEN: Life Technologies and Expression Analysis (LTEA) Assay for Phosphatase and tensin (PTEN) using HepaRG (AID 2283523). In outline:
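HepaRG, 48 h exposure, 8-pt half-log series from 100 uM top, 0.5% DMSO vehicle, duplicates. Readout: Fluidigm qRT-PCR of PTEN transcript; housekeeping normalization (ACTB, GAPDH, POLR2A). Gain or loss fitted relative to DMSO baseline.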

Read-out in assay [5]: solute carrier (SLC22A1), SLC22A1 (gene 6580)
The experiment in a line: LTEA_HepaRG_SLC22A1: Life Technologies and Expression Analysis (LTEA) Assay for solute carrier (SLC22A1) using HepaRG (AID 2283524).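 As to AC50: differentiated human HepaRG liver cells in serum-free induction medium.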 In outline: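 qRT-PCR readout (TaqMan, Fluidigm arrays) of SLC22A1 transcript, normalized to three housekeeping genes; bidirectional curve fit relative to 0.5% DMSO vehicle. Differentiated human HepaRG cells, 48 h chemical exposure, top concentration 100 uM, half-log steps, eight points.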

Read-out in assay [6]: Nuclear factor erythroid 2-related factor 2 (Homo sapiens) (UniProt Q16236)
The experiment in a line: LTEA_HepaRG_NFE2L2: Life Technologies and Expression Analysis (LTEA) Assay for Nuclear factor erythroid 2-related factor 2 (NFE2L2) Transcription Factor using HepaRG (AID 2283527).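 As to outcome: TaqMan qRT-PCR transcript level normalised to ACTB GAPDH and POLR2A housekeeping genes.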 The gist of the method:
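HepaRG, 48 h dosing, 8-pt half-log series from 100 uM in 0.5% DMSO, duplicates. Read-out: NFE2L2 mRNA by qRT-PCR (ACTB/GAPDH/POLR2A normalization). Bidirectional curve fit vs DMSO baseline.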

Read-out in assay [7]: succinate dehydrogenase complex iron sulfur subunit B (SDHB), SDHB (gene 6390)
The experiment in a line: LTEA_HepaRG_SDHB: Life Technologies and Expression Analysis (LTEA) Assay for succinate dehydrogenase complex iron sulfur subunit B (SDHB) using HepaRG (AID 2283528). In outline: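 Readout is SDHB transcript level by qRT-PCR, normalised to three housekeeping genes and fitted bidirectionally against 0.5% DMSO vehicle. Human HepaRG cells were treated for 48 h at up to 100 uM.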

Read-out in assay [8]: solute carrier (SLCO1B1), SLCO1B1 (gene 10599)
The experiment in a line: LTEA_HepaRG_SLCO1B1: Life Technologies and Expression Analysis (LTEA) Assay for solute carrier (SLCO1B1) using HepaRG (AID 2283530). The gist of the method: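 HepaRG, serum-free induction medium, 48 h dosing, 8-pt half-log from 100 uM, 0.5% DMSO vehicle, duplicates. Readout: SLCO1B1 mRNA, qRT-PCR, ACTB/GAPDH/POLR2A normalization; up or down fit vs DMSO.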

Read-out in assay [9]: sulfotransferase 2A1 (SULT2A1), SULT2A1 (gene 6822)
The experiment in a line: LTEA_HepaRG_SULT2A1: Life Technologies and Expression Analysis (LTEA) Assay for sulfotransferase 2A1 (SULT2A1) using HepaRG (AID 2283531). The gist of the method: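 Transcript levels of SULT2A1, quantified by qRT-PCR and normalized to three housekeeping genes, serve as the readout. Human HepaRG cultures receive test chemicals for 48 h at up to 100 uM in half-log steps, with 0.5% DMSO vehicle.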

Read-out in assay [10]: Transforming Growth Factor (TGFA), TGFA (gene 7039)
The experiment in a line: LTEA_HepaRG_TGFA: Life Technologies and Expression Analysis (LTEA) Assay for Transforming Growth Factor (TGFA) using HepaRG (AID 2283532). In outline:
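qRT-PCR read-out of TGFA transcript, normalized to three housekeeping genes, fitted bidirectionally against 0.5% DMSO baseline. Human HepaRG cultures received chemicals for 48 h at eight half-log concentrations, top 100 uM.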

Read-out in assay [11]: Transforming Growth Factor (TGFB1), TGFB1 (gene 7040)
The experiment in a line: LTEA_HepaRG_TGFB1: Life Technologies and Expression Analysis (LTEA) Assay for Transforming Growth Factor (TGFB1) Transporter using HepaRG (AID 2283533). The gist of the method:
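HepaRG, 48 h post-plating, switched to serum-free induction medium; chemicals 100 uM top, half-log, 8 pts, 0.5% DMSO, dup; 48 h exposure; RNA → Fluidigm TaqMan qRT-PCR; norm ACTB/GAPDH/POLR2A; bidirectional fit vs DMSO.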

Read-out in assay [12]: TIMP1, TIMP1 (gene 7076)
The experiment in a line: LTEA_HepaRG_TIMP1: Life Technologies and Expression Analysis (LTEA) Assay for TIMP1 using HepaRG (AID 2283534). The gist of the method: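 Readout is TIMP1 mRNA level measured by qRT-PCR and normalized to three housekeeping genes. Human HepaRG cells were treated for 48 h in duplicate at eight concentrations up to 100 uM (0.5% DMSO); gain or loss fitted against DMSO.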

Read-out in assay [13]: Tumor necrosis factor receptor 1 (TNFRSF1A), TNFRSF1A (gene 7132)
The experiment in a line: LTEA_HepaRG_TNFRSF1A: Life Technologies and Expression Analysis (LTEA) Assay for Tumor necrosis factor receptor 1 (TNFRSF1A) using HepaRG (AID 2283535). The gist of the method: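 Read-out is TNFRSF1A transcript level by TaqMan qRT-PCR, normalized to three housekeeping genes, scored as gain or loss of signal versus 0.5% DMSO. Human HepaRG cells received test chemicals for 48 h at up to 100 uM (half-log series).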

Read-out in assay [14]: Thyroid Hormone Responsive (THRSP), THRSP (gene 7069)
The experiment in a line: LTEA_HepaRG_THRSP: Life Technologies and Expression Analysis (LTEA) Assay for Thyroid Hormone Responsive (THRSP) using HepaRG (AID 2283536). In outline:
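qRT-PCR read-out (Fluidigm TaqMan), housekeeping-normalized (ACTB/GAPDH/POLR2A). HepaRG, 48 h chemical exposure, 8-pt half-log series from 100 uM in 0.5% DMSO, duplicates. Bidirectional curve fit vs 0.5% DMSO baseline.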

Read-out in assay [15]: Cellular tumor antigen p53 (Homo sapiens) (UniProt P04637)
The experiment in a line: LTEA_HepaRG_TP53: Life Technologies and Expression Analysis (LTEA) Assay for Tumor Protein P53 (TP53) using HepaRG (AID 2283537). In outline:
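Read-out is TP53 transcript level by microfluidic qRT-PCR, normalised to three housekeeping genes and fitted bidirectionally against DMSO. Human HepaRG cells received compounds for 48 h, highest concentration 100 uM.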

Read-out in assay [16]: UDP glucuronosyltransferase (UGT1A1), UGT1A1 (gene 54658)
The experiment in a line: LTEA_HepaRG_UGT1A1: Life Technologies and Expression Analysis (LTEA) Assay for UDP glucuronosyltransferase (UGT1A1) using HepaRG (AID 2283538). The gist of the method:
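Cells are plated, cultured 48 h, switched to serum-free induction medium, then dosed 48 h at eight concentrations (max 100 uM, 0.5% DMSO). RNA is isolated and UGT1A1 expression measured by qRT-PCR; changes versus DMSO are fitted in both directions.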

Read-out in assay [17]: UDP glucuronosyltransferase (UGT1A6), UGT1A6 (gene 54578)
The experiment in a line: LTEA_HepaRG_UGT1A6: Life Technologies and Expression Analysis (LTEA) Assay for UDP glucuronosyltransferase (UGT1A6) using HepaRG (AID 2283539). The gist of the method:
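HepaRG, 48 h post-plating switch to serum-free induction medium; chemical 48 h, 100 uM top, half-log x8, duplicate, 0.5% DMSO. Phenobarbital 1mM induction control. UGT1A6 mRNA by TaqMan qRT-PCR; gain/loss fit vs DMSO.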

Read-out in assay [18]: NAD(P)H dehydrogenase [quinone] 1 (NQO1), NQO1 (gene 1728)
The experiment in a line: LTEA_HepaRG_NQO1: Life Technologies and Expression Analysis (LTEA) Assay for NAD(P)H dehydrogenase [quinone] 1 (NQO1) using HepaRG (AID 2283526). In outline:
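Transcript induction or suppression is quantified by qRT-PCR in human HepaRG liver cells dosed for 48 hours. Eight half-log concentrations topping at 100 uM are used, with 0.5% DMSO as vehicle and baseline.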

Read-out in assay [19]: Pyruvate Dehydrogenase Kinase 4 (PDK4), PDK4 (gene 5166)
The experiment in a line: LTEA_HepaRG_PDK4: Life Technologies and Expression Analysis (LTEA) Assay for Pyruvate Dehydrogenase Kinase 4 (PDK4) using HepaRG (AID 2283525). The gist of the method:
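HepaRG (human liver line), 48 h chemical exposure, 8-pt half-log CRC top 100 uM, 0.5% DMSO vehicle, duplicates. Readout: TaqMan qRT-PCR of PDK4 mRNA, housekeeping-normalized; gain/loss fit relative to DMSO baseline.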

This is an account of results in PubChem BioAssay (EPA / NIEHS).

By AC50 is commonly meant the concentration giving half of the maximal activity seen.

Structures are written as SMILES. Calls of active or inactive are those of the source. The calls were made as follows: active = hit-call score of the fitted dose curve at least 0.9, where 1 is the maximum; inactive = score below 0.9.

Sequence of Nuclear factor erythroid 2-related factor 2 (Homo sapiens) (Q16236 whole entry, looked up): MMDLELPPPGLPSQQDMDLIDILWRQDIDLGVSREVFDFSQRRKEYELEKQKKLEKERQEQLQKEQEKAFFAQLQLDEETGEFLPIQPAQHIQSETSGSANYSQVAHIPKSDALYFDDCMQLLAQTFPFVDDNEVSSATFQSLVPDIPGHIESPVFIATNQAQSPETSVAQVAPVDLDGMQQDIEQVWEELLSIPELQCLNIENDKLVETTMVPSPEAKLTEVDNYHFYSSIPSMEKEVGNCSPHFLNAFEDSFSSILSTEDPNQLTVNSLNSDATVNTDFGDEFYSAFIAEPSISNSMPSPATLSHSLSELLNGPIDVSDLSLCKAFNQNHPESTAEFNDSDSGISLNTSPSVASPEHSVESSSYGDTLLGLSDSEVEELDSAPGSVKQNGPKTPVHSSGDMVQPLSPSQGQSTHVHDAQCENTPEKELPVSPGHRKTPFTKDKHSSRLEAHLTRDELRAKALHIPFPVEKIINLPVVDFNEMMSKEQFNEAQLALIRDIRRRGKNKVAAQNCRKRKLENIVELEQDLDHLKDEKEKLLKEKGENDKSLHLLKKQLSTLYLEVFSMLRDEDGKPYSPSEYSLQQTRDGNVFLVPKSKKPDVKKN
Sequence of Cellular tumor antigen p53 (Homo sapiens) (P04637 whole entry, looked up): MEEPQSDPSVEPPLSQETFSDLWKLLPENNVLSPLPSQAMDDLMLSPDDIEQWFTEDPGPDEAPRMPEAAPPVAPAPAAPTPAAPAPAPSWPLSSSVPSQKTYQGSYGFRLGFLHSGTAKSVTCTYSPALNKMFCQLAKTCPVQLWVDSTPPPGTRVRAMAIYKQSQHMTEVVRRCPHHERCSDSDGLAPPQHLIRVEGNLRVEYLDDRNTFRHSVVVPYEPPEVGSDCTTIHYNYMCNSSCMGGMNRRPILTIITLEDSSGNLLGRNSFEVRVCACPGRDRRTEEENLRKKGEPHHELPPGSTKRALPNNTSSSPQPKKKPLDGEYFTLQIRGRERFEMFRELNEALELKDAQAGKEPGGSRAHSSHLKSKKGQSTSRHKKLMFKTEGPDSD
Sequence of Nuclear factor NF-kappa-B p105 subunit (Homo sapiens) (P19838 whole entry, looked up): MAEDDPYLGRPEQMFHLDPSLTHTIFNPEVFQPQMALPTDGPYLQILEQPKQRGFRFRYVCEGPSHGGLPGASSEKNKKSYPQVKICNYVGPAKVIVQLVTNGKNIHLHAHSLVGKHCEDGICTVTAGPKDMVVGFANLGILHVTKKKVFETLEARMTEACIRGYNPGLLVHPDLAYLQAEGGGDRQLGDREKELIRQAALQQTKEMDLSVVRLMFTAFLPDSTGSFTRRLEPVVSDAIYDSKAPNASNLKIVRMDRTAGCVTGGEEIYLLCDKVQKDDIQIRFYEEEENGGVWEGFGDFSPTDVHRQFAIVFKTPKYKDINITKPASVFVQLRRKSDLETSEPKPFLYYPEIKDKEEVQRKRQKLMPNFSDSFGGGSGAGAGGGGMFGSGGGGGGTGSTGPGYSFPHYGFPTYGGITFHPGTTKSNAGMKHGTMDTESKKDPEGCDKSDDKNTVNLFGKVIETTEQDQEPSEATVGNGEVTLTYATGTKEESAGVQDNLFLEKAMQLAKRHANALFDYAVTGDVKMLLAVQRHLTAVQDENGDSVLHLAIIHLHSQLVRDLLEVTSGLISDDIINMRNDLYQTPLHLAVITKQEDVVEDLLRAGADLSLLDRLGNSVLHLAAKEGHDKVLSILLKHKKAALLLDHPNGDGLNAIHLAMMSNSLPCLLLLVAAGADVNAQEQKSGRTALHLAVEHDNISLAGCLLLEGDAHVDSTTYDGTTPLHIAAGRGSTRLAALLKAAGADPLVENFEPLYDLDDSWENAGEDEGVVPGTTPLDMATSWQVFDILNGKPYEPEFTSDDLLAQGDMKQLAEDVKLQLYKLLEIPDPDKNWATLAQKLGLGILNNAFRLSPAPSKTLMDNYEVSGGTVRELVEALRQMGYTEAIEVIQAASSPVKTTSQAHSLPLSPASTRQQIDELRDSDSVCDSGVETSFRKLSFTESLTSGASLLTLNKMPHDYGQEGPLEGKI

As for `O=C(O)c1ccccc1-n1cc(C(=O)O)c(=O)c2cc(Nc3c(F)cc(F)cc3Cl)c(Cl)cc21`, the AC50 was 21.1 µM (active) in assay [1], 0.0319 µM (active) in [13] and 0.0904 µM (active) in [17]. Besides, the call in assay [2], in assay [3], in [4], in [5], in assay [6] and in [7] was inactive. The outcome in assay [8], in [9], in [10], in assay [11], in [12] and in assay [14] was inactive. The compound was classed as inactive in [15] and in assay [16].

With `c1ccc(C[n+]2cccc3ccccc32)cc1`, the result in assay [1], in assay [2], in [3], in assay [4], in [18] and in assay [7] was inactive. In addition, the call in [11], in assay [12] and in [17] was inactive. Further, the AC50 in [5] is 25 µM (active); in [6] it was 13.6 µM (active); in [8] it was 31.1 µM (active); in [9], 32.4 µM (active); in assay [10], 63 µM (active); in assay [13] it was 27.3 µM (active). Moreover, the AC50 was 50 µM (active) in [14], 35.7 µM (active) in assay [15] and 26 µM (active) in assay [16].

For the compound `CC(C)(C)c1csc(-c2cc3cc(OCc4ccccc4CC(=O)O)ccc3o2)n1`, the AC50 was 50 µM (active) in assay [1]; 85.2 µM (active) in [3]; 80.1 µM (active) in assay [4]; 25 µM (active) in assay [5]; 12 µM (active) in assay [19]; 84.8 µM (active) in assay [7]. Further, the AC50 in assay [8] was 50 µM (active); in [9], 34 µM (active); in [10] it was 85.4 µM (active); in assay [11], 81.9 µM (active); in assay [12], 78.4 µM (active); in assay [13], 83.2 µM (active). Also, the AC50 in [15] is 82.4 µM (active); in [16], 85.5 µM (active); in assay [17] it was 77.2 µM (active). For the same compound, the call in [6] and in assay [14] was inactive.
